FLuc counter = firefly luciferase modulation, counter-screen for miR-21 project. P08659. purified FLuc, Km substrates, luminescence inhibition. Potency, µM (titrated, usually from 57.5 µM), for the others: at the highest dose activity change, negative = inhibition, actives largely listed as inhibitors. 6.9% of 360,000 active. AID 588342;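 further: plate controls were vehicle for no effect and reference inhibitor for full effect; nearly all actives have a fitted effect of over 55% in size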
Target sequence (P08659 whole entry, looked up): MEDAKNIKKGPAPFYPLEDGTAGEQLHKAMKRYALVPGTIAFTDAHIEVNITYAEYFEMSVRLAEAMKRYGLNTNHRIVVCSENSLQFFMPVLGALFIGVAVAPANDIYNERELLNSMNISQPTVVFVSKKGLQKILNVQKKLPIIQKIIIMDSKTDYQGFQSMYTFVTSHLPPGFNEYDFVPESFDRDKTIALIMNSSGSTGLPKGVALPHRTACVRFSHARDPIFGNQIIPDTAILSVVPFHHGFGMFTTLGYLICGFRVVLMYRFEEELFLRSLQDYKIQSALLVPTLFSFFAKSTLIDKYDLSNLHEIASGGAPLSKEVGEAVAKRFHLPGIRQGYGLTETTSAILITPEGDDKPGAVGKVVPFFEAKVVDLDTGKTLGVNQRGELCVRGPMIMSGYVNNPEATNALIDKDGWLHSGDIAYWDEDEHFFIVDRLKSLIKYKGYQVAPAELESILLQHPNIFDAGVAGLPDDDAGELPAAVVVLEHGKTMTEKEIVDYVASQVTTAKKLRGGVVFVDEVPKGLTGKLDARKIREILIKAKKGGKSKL
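Purified P. pyralis luciferase (10nM final) with 10uM D-luciferin and 10uM ATP (Km levels) in 50mM Tris acetate pH 7.5, 10mM Mg acetate, 0.01% Tween-20, 0.05% BSA; qHTS 6-point titration, ~60 µM downward; luminescence read.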
NPC1 prom act = NPC1 promoter activation; Huh7 NPC1 promoter luciferase reporter, 24 h; Potency, µM (highest dose often 9.22 µM), without a hit: top-dose activation, usual class: activators; 2.4% of 320,000 active; further: % of control where 0% means no effect; nearly all actives have a fitted effect of over 60% in size
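Luciferase expression driven by the NPC1 promoter was measured in stably transfected Huh7 cells after a 24 h compound incubation, using a luciferase reagent and a luminescence read.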
ELG1 genotoxic = induces genotoxicity in HEK293T cells with luciferase-tagged ELG1; HEK293T ELG1-luciferase reporter, luminescence, 16 h; Potency, µM (series often up to 46 µM), for inactives: top-dose activity change, positive = activation, usual class: activators; 1.3% of 330,000 active; AID 504466; further: % of control where 0% means no effect; nearly all actives have a fitted effect of over 60% in size
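ELG1-luciferase HEK293T cells, 2,000/well; compound pinned in; 16 hr, 37 °C, 5% CO2; ONE-Glo, 30 min RT; luminescence on CCD imager.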
SMN2 splice up = increases expression of the SMN2 splice variant | HEK293 SMN2-luciferase splicing reporter, luminescence, 30-36 h | Potency, µM (highest dose often 46.1 µM), inactives show at the highest dose activity change, positive = activation, most hits filed as activators | 2.8% of 210,000 active | AID 1458; further: % of control where 0% means no effect; nearly all actives have a fitted effect of over 55% in size
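HEK293 cells carry an SMN2 […]–luciferase reporter in which exon 7 inclusion puts luciferase in frame. Cells were plated 10-12 h before compound addition, then incubated 30-36 h at 37C. ONE-Glo luminescence was read; sodium butyrate at 4.5 mM final served as control.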
Rab9 promoter act = activators of Rab9 promoter; Huh7 Rab9 promoter-luciferase reporter, luminescence, 24 h; Potency, µM (top dose mostly 9.22 µM), for the others: at the top dose activation, negative = inhibition, hits mostly activators; 2.8% of 320,000 active; AID 485297; further: % of control where 0% means no effect; nearly all actives have a fitted effect of over 60% in size
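Luminescence from Amplite-detected luciferase (10 minutes, ambient) reports Rab9 promoter activation. Before that, stable Rab9-luciferase Huh7 cells (1500/well, reduced-serum OP-MEM I plus 10% FBS) were exposed to compound for 24 hours at 37C.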
ELG1 DNA repair = ELG1-dependent DNA repair inhibition | HEK293T ELG1-luciferase reporter, luminescence, 16 h; DNA damage induced by 5-fluorouridine | Potency, µM (top dose mostly 46.1 µM), for the others: at the highest dose activity change, negative = inhibition, hits mostly inhibitors | 2.3% of 330,000 active | AID 504467; further: on the % scale 0 is the no-effect control and ±100 the full control effect; nearly all actives have a fitted effect of over 55% in size
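HEK293T cells expressing luciferase-tagged ELG1 (2,000/well) received 5-Fluorouridine plus compound or DMSO for 16 hr at 37 °C. Luciferase was read by ONE-Glo luminescence after 30 min at room temperature.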
* = called active by the depositor; ? = inconclusive; / = no result given; [ ] = dose if it differs, or a comment. This is a sample that favours compounds with a hit; in the whole collection about 9.3% have one here. The call rests on the fitted dose curve; in most records, active means well fitted curve in the direction sought with a large enough effect; inconclusive means small, poorly fitted or top-dose-only effect, or another doubt; inactive means no such curve, though single readings can be large; an effect the other way counts as inactive or inconclusive. Potency means the concentration at half of the fitted maximal effect.

SMILES	FLuc counter	NPC1 prom act	ELG1 genotoxic	SMN2 splice up	Rab9 promoter act	ELG1 DNA repair
Cc1cccc2c1-c1sc(C(=O)NCc3ccccc3Cl)cc1CO2	-1.0%	/	/	-12.0%	/	/
CC(C)(C)c1cc(Cl)ccc1OCCOCCN1CCCC1	3.3%	2.4%	-1.5%	/	-1.6%	-11.7%
Cc1cc(C)nc(N/N=C/c2cc(Br)ccc2O)n1	8.49µM*	-6.1%	?	/	-6.6%	?
COc1cc(NC(=O)C2CCC(=O)N2S(=O)(=O)c2ccc(C)cc2)cc(OC)c1 (stereo not given)	-0.3%	-0.9%	6.3%	/	-0.2%	6.3%
COc1ccc(-c2noc(C3CCCN(C(=O)CCc4ccccc4)C3)n2)cc1 (stereo not given)	-19.4%	-0.3%	?	-16.4%	-1.8%	?
CN(C)C(=O)c1ccc2c(c1[N+](=O)[O-])C(=O)c1ccccc1C2=O	3.6%	?	8.0%	11.2µM*	?	?
COc1ccc(C(=O)CN2C(=O)c3ccccc3C2=O)cc1	16.9µM*	?	10.5%	/	26.8%	?
COc1ccc(-c2nnc(-c3ccc(Br)o3)o2)cc1OC	?	27.4%	?	/	22.1%	?
OC1(C2(O)CC(c3ccccc3)ON2)CCCCC1 (stereo not given)	-2.8%	-0.1%	-0.4%	14.8%	-6.7%	-2.5%
O=[N+]([O-])c1ccc2c(c1)nc1n2CCN(C2CCCCC2)C1	15.1µM*	?	?	14.1µM*	2.51µM*	?
COc1ccccc1-c1nc2n(n1)C(c1cccs1)C(C(=O)Nc1cccnc1)=C(C)N2 (stereo not given)	-1.8%	-0.3%	-12.7%	-21.1%	-5.8%	?
Cc1ccc2sc(NC(=O)C3CC3)nc2c1C	16.9µM*	?	?	/	?	?
c1ccn2c(SCc3cn4ccsc4n3)nnc2c1	16.9µM*	?	?	14.1µM*	2.51µM*	?
CCOC(=O)C1(CCc2ccccc2)CCN(C(=O)c2occc2C)CC1	-17.5%	-2.9%	-5.1%	/	-3.9%	?
COC(=O)c1cc2sccc2n1CC(=O)Nc1cc(Cl)ccc1OC	-9.6%	/	/	-6.9%	/	/
COc1nc(C)ccc1-c1noc(-c2ccco2)n1	3.79µM*	1.41µM*	?	5.62µM*	1.26µM*	?
O=c1c2ccccc2oc2ccc(NCCCN3CCOCC3)cc12	8.49µM*	2.82µM*	?	/	2.82µM*	?
O=C(Nc1ccccc1N1CCOCC1)c1ccc2ccccc2c1	10.7µM*	8.0%	-4.4%	/	3.3%	-1.5%
O=C(Nc1ccccc1N1CCN(C(=O)c2ccccc2)CC1)c1ccccc1Cl	-2.4%	-10.2%	-4.3%	/	-2.3%	?
COc1ccccc1NC(=O)c1cc(C)nc2ccccc12	-1.3%	3.1%	-1.8%	0.1%	-0.9%	-11.8%
O=C1/C(=C/c2ccco2)SC(=S)N1CC1CCCO1 (stereo not given)	16.9µM*	-1.8%	6.7%	/	21.4%	-10.4%
CCOc1ccc(N(CC(=O)NCc2ccc(Cl)cc2)S(=O)(=O)c2ccccc2)cc1	2.7%	1.2%	-1.3%	/	-3.7%	-0.3%
CCOC(=O)c1ccc(N=Cc2c(O)c3ccccc3oc2=O)cc1	?	-8.9%	-1.8%	/	-2.0%[1.84 µM]	23.9%
COc1cccc(-c2nc(-c3ccc(Br)o3)no2)c1	0.675µM*	0.891µM*	?	/	0.562µM*	?
CCOc1ccc(-n2cc(-c3ccccc3)c3c(N4CCOCC4)ncnc32)cc1	0.5%	-5.0%	-20.5%	-41.0%	-12.6%	9.2µM*
O=C1c2ccccc2C(=O)C12Cc1ccccc1N1CCN(c3ccccc3)CC12 (stereo not given)	-1.8%	7.7%	1.9%	/	-3.8%	-18.9%
Cc1ccc(SC/C(O)=C(\C#N)c2nc3ccccc3s2)cc1	?	-1.9%	-5.0%	11.4%	-4.0%	-1.2%
COc1ccc(C(=O)N(Cc2ccccc2)c2cccc(C)c2)cc1	-0.7%	?	14.6µM*	/	?	?
COc1ccc(O)c(C(=O)CC(=O)c2ccccc2)c1	16.9µM*	0.708µM*	?	1.78µM*	0.708µM*	?
Cc1nn(C)cc1/C=N/NC(=S)Nc1ccccc1	5.36µM*	?	17.1%	26.4%	2µM*	?
